Reference: the supplement of paper PMC8728848
Many of the other results were omitted from the sample, so the strongest signals are more common in it than they were.

What was measured:
Test in all cases: glycan array binding signal (z-score within array); higher = stronger binding
Details in all cases: glycan notation: IUPAC condensed, linker removed
[1] = target: Fuc(a1-2)Gal
Summary of the method: (§1)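 Glycan array data were curated from 3228 arrays in the Consortium for Functional Glycomics database and kept only where the protein sequence was available. Glycan names were converted to IUPAC-condensed notation, and columns mapping to the same glycan were averaged. The binding signal is a within-array Z-score, averaged across arrays of the same protein sequence at different concentrations or buffers and across linkers. Negative Z-scores can be read as non-binding.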

[2] = target: Fuc(a1-2)Gal(b1-3)GalNAc(b1-3)Gal
Summary of the method: as §1

[3] = target: Fuc(a1-2)Gal(b1-4)[Fuc(a1-3)]GlcNAc
Summary of the method: as §1

[4] = target: Fuc(a1-2)Gal(b1-4)[Fuc(a1-3)]GlcNAc(b1-2)Man(a1-3)[Fuc(a1-2)Gal(b1-4)[Fuc(a1-3)]GlcNAc(b1-2)Man(a1-6)]Man(b1-4)GlcNAc(b1-4)[Fuc(a1-6)]GlcNAc
Summary of the method: as §1

[5] = target: Fuc(a1-2)[Gal(a1-3)]Gal
Summary of the method: as §1

[6] = target: Fuc(a1-2)[Gal(a1-3)]Gal(b1-3)GlcNAc(b1-6)GalNAc
Summary of the method: as §1

[7] = target: Fuc(a1-2)[Gal(a1-3)]Gal(b1-4)GlcNAc(b1-2)Man
Summary of the method: as §1

[8] = target: Fuc(a1-2)[GalNAc(a1-3)]Gal
Summary of the method: as §1

[9] = target: Fuc(a1-2)[GalNAc(a1-3)]Gal(b1-4)Glc
Summary of the method: as §1

[10] = target: Fuc(a1-2)[GalNAc(a1-3)]Gal(b1-4)GlcNAc
Summary of the method: as §1

[11] = target: Fuc(a1-2)[GalNAc(a1-3)]Gal(b1-4)GlcNAc(b1-2)Man(a1-3)[Fuc(a1-2)[GalNAc(a1-3)]Gal(b1-4)GlcNAc(b1-2)Man(a1-6)]Man(b1-4)GlcNAc(b1-4)[Fuc(a1-6)]GlcNAc
Summary of the method: as §1

[12] = target: Fuc(a1-2)[GalNAc(a1-3)]Gal(b1-4)GlcNAc(b1-3)GalNAc
Summary of the method: as §1

[13] = target: Fuc(a1-3)[Gal(b1-4)]Glc6S
Summary of the method: as §1

[14] = target: Fuc(a1-3)[GalNAc(b1-4)]GlcNAc
Summary of the method: as §1

[15] = target: Fuc(a1-4)GlcNAc
Summary of the method: as §1

[16] = target: Gal(a1-3)Gal(b1-3)GlcNAc(b1-3)GalNAc
Summary of the method: as §1

[17] = target: Gal(a1-3)Gal(b1-4)GlcNAc(b1-6)GalNAc
Summary of the method: as §1

[18] = target: Gal(a1-4)Gal(b1-4)GlcNAc(b1-2)Man(a1-3)[Gal(a1-4)Gal(b1-4)GlcNAc(b1-2)Man(a1-6)]Man(b1-4)GlcNAc(b1-4)GlcNAc
Summary of the method: as §1

[19] = target: Gal(b1-3)Gal(b1-4)GlcNAc
Summary of the method: as §1

[20] = target: Gal(b1-3)GlcNAc(b1-2)Man(a1-3)[Gal(b1-3)GlcNAc(b1-2)Man(a1-6)]Man(b1-4)GlcNAc(b1-4)GlcNAc
Summary of the method: as §1

[21] = target: Gal(b1-3)GlcNAc(b1-3)Gal(b1-4)GlcNAc(b1-2)Man(a1-3)[Gal(b1-3)GlcNAc(b1-3)Gal(b1-4)GlcNAc(b1-2)Man(a1-6)]Man(b1-4)GlcNAc(b1-4)GlcNAc
Summary of the method: as §1

[22] = target: Gal(b1-3)[Fuc(a1-4)]GlcNAc(b1-2)Man
Summary of the method: as §1

[23] = target: Gal(b1-3)[Fuc(a1-4)]GlcNAc(b1-3)Gal(b1-3)[Fuc(a1-4)]GlcNAc
Summary of the method: as §1

[24] = target: Gal(b1-3)[Neu5Ac(b2-6)]GalNAc
Summary of the method: as §1

[25] = target: Gal(b1-4)Glc
Summary of the method: as §1

[26] = target: Gal(b1-4)GlcNAc(b1-2)Man
Summary of the method: as §1

[27] = target: Gal(b1-4)GlcNAc(b1-2)Man(a1-6)Man(b1-4)GlcNAc(b1-4)GlcNAc
Summary of the method: as §1

[28] = target: Gal(b1-4)GlcNAc(b1-3)Gal(b1-4)GlcNAc(b1-3)Gal(b1-4)GlcNAc(b1-2)Man(a1-3)[Gal(b1-4)GlcNAc(b1-3)Gal(b1-4)GlcNAc(b1-3)Gal(b1-4)GlcNAc(b1-2)Man(a1-6)]Man(b1-4)GlcNAc(b1-4)[Fuc(a1-6)]GlcNAc
Summary of the method: as §1

[29] = target: Gal(b1-4)GlcNAc(b1-3)Gal(b1-4)GlcNAc(b1-3)Gal(b1-4)GlcNAc(b1-2)[Gal(b1-4)GlcNAc(b1-3)Gal(b1-4)GlcNAc(b1-3)Gal(b1-4)GlcNAc(b1-6)]Man(a1-6)[Gal(b1-4)GlcNAc(b1-3)Gal(b1-4)GlcNAc(b1-3)Gal(b1-4)GlcNAc(b1-2)Man(a1-3)]Man(b1-4)GlcNAc(b1-4)[Fuc(a1-6)]GlcNAc
Summary of the method: as §1

B1: LBL-152 (Laetiporus bicolor), B0D650 (protein)
chain: MSNEYNPPLGIAFRLCGLASDRVLFSRVSPSPEVFHHPKSEVYPDQWFVAIPGSGQNAGCYAIKSKNTGKVLFSRMSPDPRVGHIDGDGKYPDNWFKFEAGSGKYAGYFRLRAVASDTVLVSRTSTGTDTQVINYPATSAKYDDQYFTILFDHHHHHH
In the case of B1, the “glycan array binding signal (z-score)” value [1] is reported as -0.151, the “glycan array binding signal (z-score)” value [2] is reported as -0.162 and the “glycan array binding signal (z-score)” value [3] is reported as -0.157. The “glycan array binding signal (z-score)” value [4] was -0.147, the “glycan array binding signal (z-score)” value [5] was -0.145 and the “glycan array binding signal (z-score)” value [6] was -0.156. The “glycan array binding signal (z-score)” value [7] was -0.153, the “glycan array binding signal (z-score)” value [8] was -0.151 and the “glycan array binding signal (z-score)” value [9] was -0.157. For the same binder, the “glycan array binding signal (z-score)” value [10] was -0.156, the “glycan array binding signal (z-score)” value [11] was -0.156 and the “glycan array binding signal (z-score)” value [12] was -0.155. The “glycan array binding signal (z-score)” value [13] was -0.156, the “glycan array binding signal (z-score)” value [14] was -0.141 and the “glycan array binding signal (z-score)” value [15] was -0.151. The “glycan array binding signal (z-score)” value [16] was -0.158, the “glycan array binding signal (z-score)” value [17] was -0.162 and the “glycan array binding signal (z-score)” value [18] was -0.132. The “glycan array binding signal (z-score)” value [19] was -0.158, the “glycan array binding signal (z-score)” value [20] was -0.154 and the “glycan array binding signal (z-score)” value [21] was -0.136. The “glycan array binding signal (z-score)” value [22] was -0.159, the “glycan array binding signal (z-score)” value [23] was -0.16 and the “glycan array binding signal (z-score)” value [24] was -0.154. For the same binder, the “glycan array binding signal (z-score)” value [25] was -0.156, the “glycan array binding signal (z-score)” value [26] was -0.148 and the “glycan array binding signal (z-score)” value [27] was -0.156. The “glycan array binding signal (z-score)” value [28] was 5.46 and the “glycan array binding signal (z-score)” value [29] was 4.41.
